Screening results deposited in PubChem BioAssay by National Center for Advancing Translational Sciences (NCATS).
Hits are enriched below; roughly 12% of the tested compounds scored in any of these assays.
Sfp PPTase inh – qHTS Assay for Inhibitors of Bacillus subtilis Sfp phosphopantetheinyl transferase (PPTase) | Biochemical Sfp PPTase activity, qHTS | 310,000 compounds, 3.5% hits | 4'-phosphopantetheinyl transferase ffp (Bacillus subtilis), Q9F4F7 | Potency, µM, for inactives: largest response in the series, negative = inhibition, usual class: inhibitors;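 also: the enzyme is Sfp with the accession as filed and its product quenches rhodamine fluorescence; 0% = enzyme reaction without inhibitor and -100% = no enzyme wells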
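Sfp 15 nM + cpd, 15 min RT; start w/ rhodamine-CoA 5 uM, BHQ-2-YbbR 12.5 uM (final); 50 mM Hepes pH 7.6, 10 mM MgCl2, 0.01% NP-40, 0.01% BSA; read 525/598 nm at 0 and 30 min.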
BAZ2B block – qHTS Assay for Inhibitors of BAZ2B; Bromodomain adjacent to zinc finger domain protein 2B (Homo sapiens), Q9UIF8; AlphaScreen BAZ2B-H3K14Ac peptide displacement; Potency, µM (titrated, usually from 114 µM), inactives show at the highest dose activity change, negative = inhibition, hits mostly inhibitors; 360,000 compounds, 4.4% hits; AID 504333, 2011; also: % is scaled to controls: 0 for no effect and ±100 for the full control effect; nearly all actives have a fitted effect of over 60% in size
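BAZ2B 50 nM plus b-H3(5-23)K14Ac 50 nM, PBS pH 7.4/0.01% Tween-20, 30 min RT; compound added (max 110 uM), 30 min RT; streptavidin donor/Ni-chelate acceptor beads 10 ug/mL final, 20 min dark; AlphaScreen read.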
HP1b binding inh – HTS for Inhibitors of HP1-beta Chromodomain Interactions with Methylated Histone Tails; Chromobox protein homolog 1 (Homo sapiens), P83916; AlphaScreen HP1-beta / biotin-H3K9me3 peptide binding; Potency, µM (titrated, usually from 114 µM), for inactives: top-dose activity change, negative = inhibition, most hits filed as inhibitors; 390,000 compounds, 0.56% hits; AID 540317, 2011; also: nearly all actives have a fitted effect of over 70% in size
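HP1-beta protein (50 nM final) preincubated 30 min at room temperature with biotinylated H3(1-18)K9me3 peptide (50 nM) in PBS pH 7.4, 0.01% Tween-20, then compound added for 30 min. AlphaScreen streptavidin donor/nickel chelate acceptor beads (10 ug/mL final), 30 min dark, luminescence read.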
JMJD2A Tudor – qHTS Assay for Inhibitors of JMJD2A-Tudor Domain; Potency, µM (series often up to 114 µM), for the others: top-dose activity change, negative = inhibition, most hits filed as inhibitors; 390,000 compounds, 4.4% hits; Lysine-specific demethylase 4A (Homo sapiens), O75164; AID 504339, 2011; AlphaScreen JMJD2A-Tudor / H3K4me3 peptide binding; also: % is scaled to controls: 0 for no effect and ±100 for the full control effect; nearly all actives have a fitted effect of over 50% in size
G9a block – qHTS Assay for Inhibitors of Histone Lysine Methyltransferase G9a. Histone-lysine N-methyltransferase EHMT2 (Homo sapiens), Q96KQ7. G9a H3K9 monomethylation, AlphaScreen, 2 h. Potency, µM (top dose mostly 102 µM), for the others: top-dose activity, negative = inhibition, hits mostly inhibitors. 350,000 compounds, 8.8% hits. AID 504332, 2011; also: % is scaled to controls: 0 for no effect and ±100 for the full control effect; nearly all actives have a fitted effect of over 75% in size
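Chemiluminescent proximity detection of H3K9 monomethylation, read after 10 min bead incubation in the dark. Reaction: 20 nM G9a, 500 nM biotin-H3K9 peptide, 20 uM SAM cofactor, 2 h, room temperature, following 15 min enzyme-compound preincubation.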
PLK1 PBD block – qHTS for Inhibitors of PLK1-PDB (polo-like kinase 1 - polo-box domain): Primary Screen; Plk1 PBD binding of FITC phosphopeptide, fluorescence polarization; Potency, µM, without a hit: max response, negative = inhibition, most hits filed as inhibitors; 360,000 compounds, 2.8% hits; AID 720504, 2013; also: series mostly up to about 57 µM; % is scaled to controls: 0 for no effect and ±100 for the full control effect; nearly all actives have a fitted effect of over 65% in size
The depositor's hits bear a star; ? = inconclusive; / = not tested or not shown; ! = not confirmed by another sample; [ ] = another dose, or the depositor's remark. Calls follow the shape of the dose curve; as a rule, active = well fitted curve in the direction sought with a large enough effect; inconclusive = small, poorly fitted or top-dose-only effect, or another doubt; inactive = no such curve, though single readings can be large; an effect the other way counts as inactive or inconclusive. Potency is read from the fitted curve at half-maximal effect.

SMILES | Sfp PPTase inh | BAZ2B block | HP1b binding inh | JMJD2A Tudor | G9a block | PLK1 PBD block
O=C(CSc1cccc[n+]1[O-])Nc1ccccc1C(F)(F)F | / | / | 28%[57 µM] | 3% | / | -11%
Cc1nnc2n(-c3ccccc3)c(=O)c3ccccc3n12 | / | / | -13% | -21% | / | -14%
COc1ccc(NC(=O)C/C(C)=N/NC(=O)c2ccco2)c([N+](=O)[O-])c1 | -2% | -10% | 16% | -14% | 45µM* | -4%
COCCNC(=O)/C(C#N)=C/c1ccc(O)cc1 | 7% | 5% | 31% | -6% | / | -4%
COc1ccc(NC(=S)Nc2cc(-c3ccccc3)[nH]n2)cc1Cl | ? | ? | ? | 56µM* | ? | 21µM*
COc1ccc(Nc2nc3ccccc3c3nnc(C)n23)cc1Cl | / | -1% | 24% | -5% | -29%[59 µM] | /
COCCN1CCn2c(nc3cc(NC(C)=O)ccc32)C1 | 9% | -15% | 40% | -18% | 35µM* | ?
O=C(NC1CCCCCC1)c1ccc(S(=O)(=O)NCc2ccco2)cc1 | 2% | 10% | 5% | 0% | -4%[59 µM] | -7%
CCC(=O)N1CCc2cc(Br)cc(S(=O)(=O)N3CCCC(C(=O)Nc4cccc(F)c4)C3)c21 (stereo not given) | / | -9% | 46% | -14% | -46%[59 µM] | /
COc1ccc2c(c1)CCc1cn[nH]c1-2 | -5% | -18% | 7% | ? | -7% | 27µM*
CC1=CC(c2ccccc2)n2nc(N3C(=O)c4ccccc4C3=O)nc2N1 (stereo not given) | -8% | -37% | 30% | -30% | -2%[12.7 µM] | -16%
O=C(COC(=O)c1cccnc1Cl)Nc1cc(S(=O)(=O)N2CCCCCC2)ccc1Cl | / | 3% | 16% | -3% | -36% | -13%
Cc1ccc(C)c(OCCC(=O)N2CCN(S(=O)(=O)c3cc(C)ccc3C)CC2)c1 | / | -6% | 36% | -12% | 18%[59 µM] | -2%
COc1cc(C2c3c(oc4ccccc4c3=O)C(=O)N2c2nccs2)ccc1O (stereo not given) | 1% | -20% | 24% | -9% | ? | -15%
OC(c1cccc(Cl)c1)c1ncc(-c2ccc(Oc3ccccc3)cc2)[nH]1 (stereo not given) | / | / | / | / | / | 3%
Cn1c(SCC2CCCCC2)nnc1-c1ccncc1 | 9% | 9% | 17% | -29% | -5%[12.7 µM] | -7%
Cc1nc(C(F)(F)F)ccc1C(=O)N1CCC(C)(C(=O)NS(=O)(=O)C2CC2)C1 (stereo not given) | / | / | / | / | / | -3%
Cc1ccc(NC(=O)CSc2nccn2Cc2ccco2)c(C)c1 | -7% | -38% | 16% | -2% | / | 1%
Nc1nc(N)c(N=Nc2ccc(S(N)(=O)=O)cc2)c(=O)[nH]1 | -10% | ? | 44% | -10% | 35%[0.501 µM] | -1%
COc1ccc(Cc2n[nH]c(=S)n2NC(=O)Nc2ccc(Cl)c(Cl)c2)cc1 | -18% | -17% | 43% | -26% | ? | -11%
CC(=O)Nc1ccc(-c2nnc(SCC(=O)Nc3ccc4c(c3)oc3ccccc34)n2C)cc1 | -3% | 1%[57.1 µM] | 44% | 100µM* | 32%[0.501 µM] | -3%
O=C(CN(CCc1ccccc1)S(=O)(=O)c1ccc(Br)cc1)NCc1ccc(Cl)cc1 | / | ? | 8% | 14µM* | ? | /
CCOc1ccc(CC(=O)C2=C(N3CCOCC3)CC(C)(C)CC2=O)cc1OCC | -2% | -24% | 28% | -19% | 25µM* | -18%
CC(C)C(=O)Nc1sc2c(c1-c1nc3ccccc3[nH]1)CCCC2 | -4% | 4% | 41% | -23% | 14µM* | -15%
C=CCn1c(C(CCCC)CC(O)COCC(C)C)n[nH]c1=S (stereo not given) | ? | -24% | 48% | 40µM* | 32µM* | -15%
SMILES | Sfp PPTase inh | BAZ2B block | HP1b binding inh | JMJD2A Tudor | G9a block | PLK1 PBD block
Fc1ccc(N/N=C/c2ccncc2)c(F)c1 | -2% | 0% | 13% | -20% | ? | -8%
CCN(CC)c1ccc(/C=C/c2cccc[n+]2C)c(OC)c1 | -1% | 50µM* | -18% | 18µM* | 35µM* | 51%
O=C(NCCc1nc2ccccc2n1CCCOc1ccccc1Cl)C1CCCCC1 | / | / | 20%[57 µM] | -14%[57.1 µM] | / | /
O=C1CSc2ccc(C(=O)Nc3cccc(S(=O)(=O)Nc4ccc(Br)cc4)c3)cc2N1 | 35µM* | ? | -24% | ? | ? | 21µM*
C=CCNCCCOc1ccc(C(C)(C)c2ccccc2)cc1 | -65% | 40µM* | ? | 1.6µM* | 10µM* | -7%
Cc1sc2nc(C(C)Sc3n[nH]c(N)n3)[nH]c(=O)c2c1C (stereo not given) | 56µM* | -5% | / | / | 25µM* | /
CN(C)C(=N)c1n[nH]nc1SCc1ccccc1 | 18% | 79µM* | 11% | -17% | -44%[59 µM] | -15%
O=C(/C=C/c1ccco1)NC(=S)Nc1ccccn1 | ? | 56µM* | -25% | 79µM* | ? | ?
COC(=O)CN1C(=O)N(c2ccccc2)C(N(O)C(=O)Nc2ccccc2)C1(C)C (stereo not given) | -4% | -39% | 18% | ? | 40µM* | -7%
CC(=O)c1ccc(NC(=O)CSc2cn(CC(=O)N3CCCCC3)c3ccccc23)cc1 | / | -25% | 38% | -3% | -4%[59 µM] | /
CCCOCC1CC2(SC(=Nc3ccc(C)cc3)NC2=O)C(=O)O1 (stereo not given) | 25% | -2% | -12% | -15%[11.4 µM] | -17%[12.7 µM] | 27µM*
CCOCCCNC(=O)/C(C#N)=C/c1ccc(Cl)c([N+](=O)[O-])c1 | 6% | -22% | ? | -2% | ? | -26%
CN1CCN(C=NC2=NN(c3cccc(C(F)(F)F)c3)CC2)CC1 | -9% | ? | ? | ? | 2.8µM* | -9%
c1ccc(C2c3[nH]c4ccccc4c3CCN2Cc2cccn2-c2ccccn2)nc1 (stereo not given) | -6% | 20µM* | -9% | ? | ? | 5%
COc1cc(CN2CCNC(=O)C2CC(=O)NCc2csc(C(C)C)n2)cc(OC)c1 (stereo not given) | -17% | -22% | 38% | -7% | / | -2%
C=CCNc1oc(-c2cccc(Cl)c2)nc1C#N | / | / | 32% | -21% | / | /
CC(C)CCN(CC(=O)NC1CCCC1)C(=O)C(=O)Nc1ccc2c(c1)OCCO2 | -2% | 3% | 22% | -7% | 8% | 11%
Cc1ccccc1NC(=O)CSc1nc(-c2cccs2)nc2cc(=O)[nH]n12 | / | 50µM* | 6% | ? | 17%[12.7 µM] | /
O=C(N/C(=C/C=C/c1ccccc1)C(=O)N1CCCCC1)c1ccc([N+](=O)[O-])cc1 | -14% | -35% | 1% | ? | 50µM* | -2%
